Consider 26 molecules from PubChem BioAssay AID1362 (SRMLSC, 2008).

Broadly, the inhibition is the change of the read-out against control, counted positive when it falls.

The whole screen tested about 190,000 compounds, of which about 4,000 (2.1%) were called active. No stated cut-off is given here; in the data, active means inhibition above about 58%; inactive means the rest, inconclusive results apart; tested in S. cerevisiae. The entries come from a sample that favours actives as a whole.

The experiment can be described thus: growth inhibition of WT strain, primary screen, mitochondrial fusion inhibitor project, WT and mutant strains, chemical genetic (AID 1362). To be noted: mitochondrial fusion phenotypic screen, at 10 µM.
Where [1] appears, read: WT strain, growth inhibition, stronger effect = higher value.

Turning to `O=[N+]([O-])c1ccc(Sc2n[nH]c(-c3ccco3)n2)nc1`, the inhibition was -3.94% (inactive) under setting [1] and -1.1% (mutant strain inhibition).

`c1ccc2c(NCC3CCCO3)nc(-c3ccncc3)nc2c1` (configuration not stated): the inhibition is -20% (inactive) under setting [1] and -11% (mutant strain inhibition).

For the molecule `COc1cccc(-c2cnc(OC(C)(C)C)nc2OC(C)(C)C)c1`, the inhibition under setting [1] is 84.1% (active) and the inhibition (mutant strain inhibition) was 27.8%.

With `CC1(c2ccccc2)CC(C)(C)N(C(=O)c2cc([N+](=O)[O-])cc([N+](=O)[O-])c2)c2ccccc21` (configuration not stated), the inhibition is 57% (inactive) under setting [1] and 35.9% (mutant strain inhibition).

As to `CCN(CC)CCNc1nc(-c2ccc(OC(F)F)cc2)c(C)s1`, the inhibition is 14.9% (inactive) under setting [1] and -3.63% (mutant strain inhibition).

As for `COc1ccc(Cn2nnc3c(=O)[nH]c(C4CCN(C(=O)c5ccccc5Cl)CC4)nc32)cc1`, the inhibition under setting [1] is 94.1% (active) and the inhibition (mutant strain inhibition) turned out to be 34.6%.

Consider `CCc1ccccc1N1C(=O)C2C3CC(=O)C(c4ccccc43)C2C1=O` (configuration not stated), for which the inhibition under setting [1] is 5.26% (inactive) and the inhibition (mutant strain inhibition) was 3.48%.

With `O=C(/C(=N\O)n1cncn1)c1ccc(Br)cc1Br`, the inhibition under setting [1] is 86.5% (active) and the inhibition (mutant strain inhibition) was -4.91%.

On to `Clc1ccc(-c2ncc3ccccn23)c(Cl)c1`, for which the inhibition is 24.3% (inactive) under setting [1] and 2.24% (mutant strain inhibition).

Consider `CCOC(=O)c1cnc(-n2nc(C)cc2C)nc1-n1nc(C)cc1C`, for which the inhibition reads like this: under setting [1], -11.1% (inactive); (mutant strain inhibition) -5.08%.

In the case of `Cc1ccc(-c2csc(N(Cc3ccco3)C(=O)c3cccs3)n2)cc1`, the inhibition is, setting by setting: under setting [1], 67.6% (active); (mutant strain inhibition) 34.4%.

Turning to `CCN(CC)CC(=O)Nc1sc2c(c1C(=O)c1ccccc1C)CCC2`, the inhibition is 56.7% (inactive) under setting [1] and 9.28% (mutant strain inhibition).

In the case of `COC(=O)Cc1ccc(NC(=S)NCc2ccco2)cc1`, the inhibition is 6.76% (inactive) under setting [1] and 3.2% (mutant strain inhibition).

For the molecule `O=C(CN1CCN(C2CCCCC2)CC1)Nc1ccccc1N1CCCCC1`, the inhibition by setting is: under setting [1], 6.93% (inactive); (mutant strain inhibition) 0.36%.

`CSCCC(=O)N1CCCC(CNC(=O)c2ccccc2Cl)C1` (configuration not stated): the inhibition by setting is: under setting [1], 0.33% (inactive); (mutant strain inhibition) -1.81%.

Take `Cc1ccc(-n2nc3cc(Cl)c(NC(=O)c4ccco4)cc3n2)cc1`: the inhibition is 16.1% (inactive) under setting [1] and -7.45% (mutant strain inhibition).

As to `Cc1ccc(NC(=O)C(=O)NCC2CCN(C(=O)c3cccc([N+](=O)[O-])c3)CC2)cc1`, the inhibition is, setting by setting: under setting [1], 2.01% (inactive); (mutant strain inhibition) -12.9%.

On to `O=[N+]([O-])c1ccc(F)cc1Oc1nc(-c2cccnc2)nc2ccccc12`, for which the inhibition is, setting by setting: under setting [1], 2.1% (inactive); (mutant strain inhibition) 3.69%.

As for `CC(CN1CCOCC1)c1ccccc1` (configuration not stated), the inhibition is, setting by setting: under setting [1], -5.68% (inactive); (mutant strain inhibition) 13.1%.

As for `CCC1CCCCN1S(=O)(=O)Cc1ccccc1Cl` (configuration not stated), the inhibition reads like this: under setting [1], 0.45% (inactive); (mutant strain inhibition) 1.41%.

With `O=C(c1ccc(CSc2ccccc2)cc1)N1CCCCCC1`, the inhibition under setting [1] was 38.9% (inactive) and the inhibition (mutant strain inhibition) came to 19.1%.

Regarding `COc1ccc(C2CC(c3cccs3)=NN2C(=O)CSc2nnc(N)s2)cc1OC` (configuration not stated), the inhibition reads like this: under setting [1], -8.12% (inactive); (mutant strain inhibition) -5.34%.

`CCCc1cc(-c2n[nH]c(=S)n2Cc2ccccc2)cs1`: the inhibition is, setting by setting: under setting [1], 65.6% (active); (mutant strain inhibition) 36.1%.

Consider `CC(NC(=S)Nc1ccc(OC(F)F)cc1)c1ccc(F)cc1` (configuration not stated), for which the inhibition under setting [1] was 42.7% (inactive) and the inhibition (mutant strain inhibition) was -13.6%.

Consider `Cc1ccc(C2C3=C(Nc4[nH]n(-c5ccccc5)c(=O)c42)c2ccccc2C3=O)cc1` (configuration not stated), for which the inhibition is -0.51% (inactive) under setting [1] and -6.48% (mutant strain inhibition).

Take `COCCOCCn1cnc2ccccc21`: the inhibition is -10.3% (inactive) under setting [1] and -7.09% (mutant strain inhibition).
